Experimental data: PubChem BioAssay AID1159580 (chemical genetic matrix, 2015)
The whole screen tested about 5,500 compounds, of which about 2,000 (36%) were called active. About 18% were inconclusive and are not listed. Cut-off read from the data, not from the text of the source: active = normalized growth mostly below about 0.91 (no sharp cut-off); inconclusive = no clear call, values can overlap the other calls; inactive = mostly above about 0.92. The list shows a part of the results.

Assay: chemical genetic growth profiling, strain panel (AID 1159580);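 note: tested at 20 µM; growth read once vehicle control cultures reached saturation at 30 °C; 1 = growth at the plate median or of vehicle wells; lower values mean less growth of the strain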
Conditions: growth OD

Measured: normalized growth

Cc1ccc2c(c1)CC[C@H]1CC(=O)CC[C@]21C
active: S. cerevisiae deletion strains, locus YNL307C, strain MCK1, hits give low values 0.889
inactive: S. cerevisiae deletion strains, locus YKL009W, strain mrt4, hits give low values 0.982 | S. cerevisiae deletion strains, locus YKL068W, hits give low values 0.991 | S. cerevisiae deletion strains, locus YKL085W, strain MDH1 (second series), hits give low values 0.973 | S. cerevisiae deletion strains, locus YKL085W, strain MDH1, hits give low values 0.973 | S. cerevisiae deletion strains, locus YKL160W, strain elf1, hits give low values 1.01 | S. cerevisiae deletion strains, locus YKL190W, strain CNB1, hits give low values 0.997 | S. cerevisiae deletion strains, locus YKR001C, strain vps1, hits give low values 0.953 | S. cerevisiae deletion strains, locus YKR026C, strain gcn3, hits give low values 1.01 | S. cerevisiae deletion strains, locus YKR091W, strain srl3, hits give low values 1 | S. cerevisiae deletion strains, locus YLL001W, strain dnm1, hits give low values 0.999 | S. cerevisiae deletion strains, locus YLL026W, hits give low values 1.01 | S. cerevisiae deletion strains, locus YLL041C, strain sdh2, hits give low values 0.991 | S. cerevisiae deletion strains, locus YLR027C, strain aat2, hits give low values 0.989 | S. cerevisiae deletion strains, locus YLR039C, strain RIC1, hits give low values 0.925 | S. cerevisiae deletion strains, locus YLR058C, strain SHM2, hits give low values 0.998 | S. cerevisiae deletion strains, locus YLR102C, strain apc9, hits give low values 0.983 | S. cerevisiae deletion strains, locus YLR113W, strain HOG1, hits give low values 0.975 | S. cerevisiae deletion strains, locus YLR221C, strain rsa3, hits give low values 0.995 | S. cerevisiae deletion strains, locus YLR258W, strain gsy2, hits give low values 1 | S. cerevisiae deletion strains, locus YLR262C, strain YPT6 (second series), hits give low values 0.942 | S. cerevisiae deletion strains, locus YLR262C, strain YPT6, hits give low values 0.917 | S. cerevisiae deletion strains, locus YLR268W, strain sec22, hits give low values 1.01 | S. cerevisiae deletion strains, locus YLR320W, strain mms22, hits give low values 0.977 | S. cerevisiae deletion strains, locus YLR330W, strain CHS5, hits give low values 0.991 | S. cerevisiae deletion strains, locus YLR342W, strain FKS1 (second series), hits give low values 0.94 | S. cerevisiae deletion strains, locus YLR342W, strain FKS1, hits give low values 0.997 | S. cerevisiae deletion strains, locus YLR357W, strain rsc2, hits give low values 1.01 | S. cerevisiae deletion strains, locus YLR370C, strain arc18, hits give low values 1.02 | S. cerevisiae deletion strains, locus YLR371W, strain rom2, hits give low values 0.972 | S. cerevisiae deletion strains, locus YLR384C, strain iki3, hits give low values 1.01 | S. cerevisiae deletion strains, locus YLR418C, strain cdc73, hits give low values 0.923 | S. cerevisiae deletion strains, locus YML016C, strain PPZ1, hits give low values 0.984 | S. cerevisiae deletion strains, locus YML032C, strain rad52, hits give low values 0.972 | S. cerevisiae deletion strains, locus YML120C, strain ndi1, hits give low values 0.986 | S. cerevisiae deletion strains, locus YML124C, strain tub3, hits give low values 0.98 | S. cerevisiae deletion strains, locus YMR058W, strain fet3, hits give low values 1.01 | S. cerevisiae deletion strains, locus YMR078C, strain ctf18, hits give low values 0.969 | S. cerevisiae deletion strains, locus YMR125W, strain sto1, hits give low values 1 | S. cerevisiae deletion strains, locus YMR129W, hits give low values 1.01 | S. cerevisiae deletion strains, locus YMR205C, strain PFK2, hits give low values 1 | S. cerevisiae deletion strains, locus YMR223W, strain ubp8, hits give low values 0.966 | S. cerevisiae deletion strains, locus YMR231W, strain pep5, hits give low values 0.997 | S. cerevisiae deletion strains, locus YMR263W, strain SAP30, hits give low values 1.01 | S. cerevisiae deletion strains, locus YMR307W, strain GAS1, hits give low values 0.908 | S. cerevisiae deletion strains, locus YNL067W, strain RPL9B, hits give low values 0.999 | S. cerevisiae deletion strains, locus YNL071W, strain lat1, hits give low values 0.999 | S. cerevisiae deletion strains, locus YNL128W, strain TEP1, hits give low values 1.01 | S. cerevisiae deletion strains, locus YNL153C, strain GIM3, hits give low values 1.02 | S. cerevisiae deletion strains, locus YNL183C, strain NPR1, hits give low values 0.907 | S. cerevisiae deletion strains, locus YNL209W, strain ssb2, hits give low values 0.998 | S. cerevisiae deletion strains, locus YNL233W, strain BNI4, hits give low values 0.979 | S. cerevisiae deletion strains, locus YNL248C, strain rpa49, hits give low values 0.99 | S. cerevisiae deletion strains, locus YNL250W, strain rad50, hits give low values 0.979 | S. cerevisiae deletion strains, locus YNL271C, strain bni1, hits give low values 0.96 | S. cerevisiae deletion strains, locus YNL298W, strain CLA4, hits give low values 0.987 | S. cerevisiae deletion strains, locus YNL322C, strain KRE1 (second series), hits give low values 1 | S. cerevisiae deletion strains, locus YNL322C, strain KRE1, hits give low values 1 | S. cerevisiae deletion strains, locus YNR049C, strain mso1, hits give low values 1 | S. cerevisiae deletion strains, locus YNR052C, strain pop2, hits give low values 0.976 | S. cerevisiae deletion strains, locus YOL006C, strain TOP1, hits give low values 0.878 | S. cerevisiae deletion strains, locus YOL012C, strain htz1 1.46 | S. cerevisiae deletion strains, locus YOL147C, strain pex11, hits give low values 0.981 | S. cerevisiae deletion strains, locus YOR001W, strain rrp6, hits give low values 0.981 | S. cerevisiae deletion strains, locus YOR061W, strain CKA2, hits give low values 0.998 | S. cerevisiae deletion strains, locus YOR069W, strain VPS5, hits give low values 0.998 | S. cerevisiae deletion strains, locus YOR070C, strain gyp1, hits give low values 1 | S. cerevisiae deletion strains, locus YOR080W, strain dia2, hits give low values 0.994 | S. cerevisiae deletion strains, locus YOR083W, strain WHI5, hits give low values 1 | S. cerevisiae deletion strains, locus YOR106W, strain vam3, hits give low values 0.998 | S. cerevisiae deletion strains, locus YOR136W, strain idh2, hits give low values 0.993 | S. cerevisiae deletion strains, locus YOR144C, strain elg1, hits give low values 0.976 | S. cerevisiae deletion strains, locus YOR184W, strain ser1, hits give low values 0.895 | S. cerevisiae deletion strains, locus YOR231W, strain MKK1, hits give low values 0.981 | S. cerevisiae deletion strains, locus YOR265W, strain rbl2, hits give low values 1 | S. cerevisiae deletion strains, locus YOR270C, strain vph1, hits give low values 0.889 | S. cerevisiae deletion strains, locus YOR290C, strain snf2, hits give low values 1.01 | S. cerevisiae deletion strains, locus YOR316C, strain cot1, hits give low values 0.982 | S. cerevisiae deletion strains, locus YPL051W, strain arl3, hits give low values 1.01 | S. cerevisiae deletion strains, locus YPL055C, strain LGE1, hits give low values 0.99 | S. cerevisiae deletion strains, locus YPL078C, strain atp4, hits give low values 0.993 | S. cerevisiae deletion strains, locus YPL106C, strain sse1, hits give low values 1.03 | S. cerevisiae deletion strains, locus YPL240C, strain hsp82, hits give low values 1 | S. cerevisiae deletion strains, locus YPL241C, strain CIN2, hits give low values 0.993 | S. cerevisiae deletion strains, locus YPL256C, strain CLN2, hits give low values 0.965 | S. cerevisiae deletion strains, locus YPR119W, strain clb2, hits give low values 0.98 | S. cerevisiae deletion strains, locus YPR141C, strain kar3, hits give low values 0.976 | S. cerevisiae deletion strains, locus YPR163C, strain tif3, hits give low values 0.974 | S. cerevisiae deletion strains, locus YPR167C, strain met16, hits give low values 0.982 | S. cerevisiae deletion strains, strain wtn01, hits give low values 0.975 | S. cerevisiae strains, strain wild type, hits give low values 0.994
